In all, about 140,000 compounds went through this assay and about 220 (0.16%) were called active. Rule as the data show it: active = inhibition above about 50%; inactive = the rest. For the sample, actives were picked, then their nearest neighbours and some compounds at random.

As usually defined, the inhibition is the relative decrease from the control value, in per cent.

The test deals with YopH tyrosine phosphatase [Yersinia enterocolitica]. The experiment in a line: inhibition of Yersinia YopH phosphatase – biochemical, fluorescence Ex485/Em525, primary screen (AID 898). The settings on record: hits give high values, concentration not given here.
As for `C=CCOc1ccc(/C=N/NC(=O)C(C)Sc2ccccn2)cc1OCC` (centres undefined), the inhibition is -28.1% (inactive).
As for `Cc1ccc(-n2c(SCC(=O)Nc3ncc(Cl)cc3Cl)nc3ccccc32)cc1`, the inhibition was 8.79% (inactive).
For `CC(C)OCCCNC(=O)c1cc(Sc2ccc(F)cc2)nc2ccccc12`, the inhibition is -10.5% (inactive).
In the case of `O=C(COC(=O)/C=C/c1ccc(S(=O)(=O)N2CCCCCC2)cc1)NCc1ccccc1Cl`, the inhibition was -43.5% (inactive).
With `CCOc1ncccc1C(=O)N(C)CC(=O)Nc1ccc(F)cc1` the figure was -16.5% (inactive).
To `O=C(CSc1nnc(SCc2ccc(Cl)cc2)s1)N/N=C/c1ccccc1Cl` belongs -26.2% (inactive).
Consider `O=C(NC(=S)Nc1cc(C(F)(F)F)ccc1N1CCOCC1)c1ccc(-c2cccc(Cl)c2)o1`, for which the inhibition is -11.4% (inactive).
With `O=C(NNC(=O)c1cc2c(s1)CCCC2)c1ccccc1` the figure was -2.47% (inactive).
With `COc1ccc(NC(=O)c2sc(N3CCOCC3)nc2-c2ccccc2)c(OC)c1` the figure was -1.88% (inactive); with `CCCNC(=O)OC[C@H]1O[C@H](CCO/N=C/[C@@H](NS(=O)(=O)c2ccc(C)cc2)[C@H](C)/C=C/CC(=O)OC)C=C[C@@H]1Oc1ccc(OC)cc1`, -21.3% (inactive); with `CCCCOC(=O)c1ccc(NC(c2ccc(C)cc2)P(=O)(OC)OC)cc1` (centres undefined), -6.33% (inactive).
Regarding `Cc1ccc(N(Cc2cc3ccccc3[nH]c2=O)C(=O)c2cccs2)cc1`, the inhibition was -10.8% (inactive).
Take `O=S(=O)(ON(c1ccccc1)S(=O)(=O)c1ccccc1)c1ccccc1`: the inhibition was -36.9% (inactive).
With `CC1(c2ccccc2)CC(C)(C)N(C(=O)c2cc([N+](=O)[O-])cc([N+](=O)[O-])c2)c2ccccc21` (centres undefined) the figure was -29.6% (inactive).
To `Cc1nonc1C(=O)N/N=C/c1ccc(O)cc1` belongs -21.7% (inactive).
For `COc1cccc2c1CCC(NC(C)=O)C2=O` (centres undefined), the inhibition is -4.91% (inactive).
To `CC(=O)c1ccc(N2CCN(C(=O)c3ccc4nc[nH]c4c3)CC2)cc1` belongs -23.5% (inactive); to `COc1cc(OC)cc(C(=O)N[C@H](C(=O)OCC(=O)NC(C)c2ccccc2)C(C)C)c1` (some centres undefined), -27.4% (inactive); to `O=c1[nH]c(CN2CCN(S(=O)(=O)c3ccc4c(c3)OCCO4)CC2)nc2sc3c(c12)CCCC3`, -8.83% (inactive).
For the compound `COC(=O)NNC(=O)C1CCC(C)CC1` (centres undefined), the inhibition is -19.5% (inactive).
With `COc1ccccc1-c1nnc(NC(=O)c2ccc3ncsc3c2)o1` the figure was -9.55% (inactive); with `Cc1ccc2[nH]cc(CCCN3C(=O)c4ccccc4C3=O)c2c1`, -23.7% (inactive); with `Cc1ccc(N(C(=O)C(F)(F)F)C(C(=O)NC2CCCCC2)c2ccncc2)cc1C` (centres undefined), -8.07% (inactive).
With `Cc1ccc(S(=O)(=O)N(NC2=NS(=O)(=O)c3ccccc32)C(=O)c2ccccc2)cc1` the figure was -28.4% (inactive); with `CCN(CC(=O)NC1CCS(=O)(=O)C1)S(=O)(=O)c1ccccc1` (centres undefined), -27.4% (inactive); with `Cc1cc(SCC(=O)NCCN2C(=O)CSC2=O)nc2ccccc12`, -4.76% (inactive).
With `CN(C)CCNC(=O)Cc1ccc([N+](=O)[O-])cc1` the figure was -24.9% (inactive); with `Cc1ccc(C(=O)COC(=O)CCCC(=O)NC2CCCCC2)cc1[N+](=O)[O-]`, -26.3% (inactive); with `O=C(NC1CCCCCC1)c1cccnc1Sc1ccc(Cl)cc1`, -17.2% (inactive).
For `CCC(=O)Nc1c(C)n[nH]c1C`, the inhibition was -26.6% (inactive).
`CC(C)(C)C(=O)NC(NC(=S)Nc1ccc(S(N)(=O)=O)cc1)C(Cl)(Cl)Cl` (centres undefined): the inhibition is -18.5% (inactive).
For `Clc1ccc(C2=CSC3=Nc4cccc5cccc(c45)N23)cc1`, the inhibition is 76.1% (active).
On to `COc1ccc(N2C(=O)C(CC(=O)Nc3ccc(F)cc3)N(CCc3cccs3)C2=O)cc1` (centres undefined), for which the inhibition is -4.8% (inactive).
Consider `COc1ccc(C/C(C)=N/NC(=O)c2cc(C)oc2C)cc1`, for which the inhibition is -13.9% (inactive).
With `O=C(O)CCS(=O)(=O)c1ccc(-c2ccccc2)cc1` the figure was -26.8% (inactive); with `Cc1ccc(N(C(=O)c2ccc(CN3CCOCC3)o2)C(C(=O)NCCC(C)C)c2cccs2)c(C)c1` (centres undefined), -6.18% (inactive); with `COc1ccc(-c2cc(C(F)(F)F)nc(SCC(=O)Nc3ccc4c(c3)OCO4)n2)cc1OC`, -21.2% (inactive).
With `CC(C)CNC(=O)COC(=O)c1ccccc1OCC(=O)Nc1ccc(Br)cc1` the figure was -23.1% (inactive); with `COc1ccc(C)cc1NC(=O)C(OC(=O)c1cccc(S(=O)(=O)N(C)c2ccccc2)c1)c1ccccc1` (centres undefined), -35.9% (inactive).

These data come from PubChem BioAssay AID898 (University of Pittsburgh Molecular Library Screening Center, 2007).
